Bioassay records as filed in PubChem.
Only some compounds are listed: those with a hit (about 19% of all), similar ones and a draw of the others.
TDP1 cell noCPT – qHTS for Inhibitors of human tyrosyl-DNA phosphodiesterase 1 (TDP1): qHTS in cells in absence of CPT. DT40 Tdp1-/- hTDP1 cells, no CPT, ATP luminescence, 48 h. 420,000 compounds, 15% hits. Potency, µM (top dose mostly 46.2 µM), inactives show at the highest dose activity change, negative = growth inhibition, most hits filed as inhibitors; also: nearly all actives have a fitted effect of over 55% in size
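A cellular qHTS used chicken DT40 cells lacking endogenous Tdp1 but carrying stably transfected human TDP1. Compounds were applied without camptothecin, and cell growth kinetics were judged by ATP-dependent luminescence after ≥48 hr.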
DT40 TDP1 CPT – DT40-hTDP1 cell growth loss with CPT. chicken DT40 Tdp1-/-;hTDP1 cells + 20 nM CPT, ATP luminescence, 48 h. Potency, µM (titrated, usually from 46.2 µM), inactives show top-dose activity change, negative = growth inhibition, hits mostly inhibitors. 420,000 compounds, 12% hits. AID 686979; also: nearly all actives have a fitted effect of over 55% in size
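Cell growth measured by CellTiter-Glo luminescence after a minimum 48 h, 37 C compound exposure with 20 nM CPT in Tdp1-knockout DT40 cells stably expressing hTDP1, seeded 400/well; qHTS titration format.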
KB-3-1 cytotox – kills parental KB-3-1 adenocarcinoma cells; KB-3-1 viability, CellTiter-Glo ATP luminescence, 72 h; Potency, µM (highest dose often 46.1 µM), actives largely listed as cytotoxic; 400,000 compounds, 1.4% hits; also: nearly all actives have a fitted effect of over 60% in size
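Parental KB-3-1 viability, qHTS format: 72 h compound exposure, 37 °C; CellTiter-Glo; media-only wells and DMSO plates as controls; concentration-effect fits on corrected data.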
HT1080-NT tox – kills 2HG-producing HT-1080-NT fibrosarcoma cells; Potency, µM (doses to about 46.1 µM), for the others: top-dose activity, negative = less viability, hits mostly cytotoxic; HT-1080-NT fibrosarcoma viability, CellTiter-Glo ATP luminescence, 48 h; 360,000 compounds, 1.6% hits;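 also: NT is the 2HG producing partner of a matched IDH1 knockdown line; 0% = DMSO-treated cells and -100% = media-only wells without cells; nearly all actives have a fitted effect of over 55% in size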
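750 cells/well, RPMI + 5% FBS; 2 h settle, compound pin-transfer, 48 h at 37 degrees C. CellTiter-Glo 10 min RT, luminescence. Normalized to DMSO and media-only wells.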
KB-V1 cytotox – KB-V1 MDR subline cytotoxicity; AID 1347076; KB-V1 MDR cells viability, CellTiter-Glo, 72 h; Potency, µM (titrated, usually from 46.1 µM), hits mostly cytotoxic; 400,000 compounds, 3.4% hits; also: nearly all actives have a fitted effect of over 60% in size
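KB-V1 MDR subline cells in DMEM (phenol-red free, 10% FBS) exposed to compounds in qHTS concentration series for 72 h at 37 degrees C. Viability read by CellTiter-Glo luminescence; concentration-effect curves fitted after normalization and correction.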
HT1080 IDH1KD tx – kills HT-1080 cells with IDH1 knockdown; HT-1080 IDH1 knockdown viability, ATP luminescence, 48 h; Potency, µM (doses to about 46.1 µM), for the others: at the highest dose activity, negative = toxicity, most hits filed as cytotoxic; 360,000 compounds, 2% hits;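 also: 0% = DMSO wells and -100% = cell-free medium wells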
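IDH1KD HT-1080 cells, 750/well, RPMI + 5% FBS; compound pinned after 2 h settling; 48 h, 37 °C; CellTiter-Glo luminescence; % activity normalised to DMSO and no-cell wells; curves fitted, classed by r2 and efficacy.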
Starred values were filed as active, the others as inactive. Calls follow the shape of the dose curve; as a rule, active = well fitted curve in the direction sought with a large enough effect; inconclusive = small, poorly fitted or top-dose-only effect, or another doubt; inactive = no such curve, though single readings can be large; an effect the other way counts as inactive or inconclusive. Unless noted, % is scaled to controls: 0 for no effect and ±100 for the full control effect; potency is read from the fitted curve at half-maximal effect.

CCOC(=O)N1CCC(N(C(=O)Nc2ccccc2)C(C)CC)CC1 (stereo not drawn) was read as TDP1 cell noCPT inconclusive, DT40 TDP1 CPT inconclusive, KB-3-1 cytotox inactive, HT1080-NT tox 0%, KB-V1 cytotox 15µM* and HT1080 IDH1KD tx 3%.
O=C(c1cnccn1)N1CCC2(CC1)CN(c1ccncc1)C2 was read as TDP1 cell noCPT -11% and DT40 TDP1 CPT -1%.
Screening COc1ccc(C(=O)C[n+]2ccc3c(c2)nc(-c2ccccc2)n3C)cc1 returned TDP1 cell noCPT 8.2µM*, DT40 TDP1 CPT 12µM*, KB-3-1 cytotox inconclusive, HT1080-NT tox inconclusive, KB-V1 cytotox inactive and HT1080 IDH1KD tx inconclusive.
Cc1cc(C(=O)O)cc(S(=O)(=O)Nc2c(C)nn(C)c2C)c1C was read as TDP1 cell noCPT -13%, DT40 TDP1 CPT 13%, KB-3-1 cytotox inactive, HT1080-NT tox 6%, KB-V1 cytotox inactive and HT1080 IDH1KD tx 7%.
Screening Cc1ccc(NC(=O)CSCC(=O)N(C)CC(=O)Nc2cccc(F)c2)cc1 returned TDP1 cell noCPT -22%, DT40 TDP1 CPT 12%, KB-3-1 cytotox inactive, HT1080-NT tox 6%, KB-V1 cytotox inactive and HT1080 IDH1KD tx 7%.
`CCCc1nnc(NC(=O)c2nc(SCC)ncc2Cl)s1` gave TDP1 cell noCPT -4%, DT40 TDP1 CPT -29%, KB-3-1 cytotox inactive and KB-V1 cytotox inactive.
`CCCn1c2ccccc2c2cnn(CC(=O)NCCCN3CCN(c4ccccc4)CC3)c(=O)c21` gave TDP1 cell noCPT 21µM*, DT40 TDP1 CPT inconclusive, KB-3-1 cytotox inactive, HT1080-NT tox 18µM*, KB-V1 cytotox inactive and HT1080 IDH1KD tx inconclusive.
`CC(NC(=O)c1c(O)nc2ccccn2c1=O)c1ccccc1` (stereo not drawn) gave TDP1 cell noCPT 18µM*, DT40 TDP1 CPT 23µM*, KB-3-1 cytotox inconclusive and KB-V1 cytotox inconclusive.
Screening Cc1sc2nc(SCC(=O)N(C)c3ccccc3)n(C)c(=O)c2c1C returned TDP1 cell noCPT 13µM*, DT40 TDP1 CPT 18µM*, KB-3-1 cytotox inactive, HT1080-NT tox -7%, KB-V1 cytotox inconclusive and HT1080 IDH1KD tx 12%.
`Cc1ccccc1-c1noc(-c2ccccc2OCC(=O)Nc2ccccc2[N+](=O)[O-])n1` gave TDP1 cell noCPT -10%, DT40 TDP1 CPT -21%, KB-3-1 cytotox inactive and KB-V1 cytotox inactive.
For CCOC(=O)CSc1nc2sc(C)c(C)c2c(=O)n1C the results were TDP1 cell noCPT -24%, DT40 TDP1 CPT inconclusive, KB-3-1 cytotox inactive, HT1080-NT tox 5%, KB-V1 cytotox inconclusive and HT1080 IDH1KD tx 8%.
Screening O=C(C[n+]1ccc(C(=O)c2ccccc2)cc1)Nc1ccc(C(F)(F)F)cc1 returned TDP1 cell noCPT 16µM*, DT40 TDP1 CPT 23µM*, KB-3-1 cytotox inactive, HT1080-NT tox -25%, KB-V1 cytotox inactive and HT1080 IDH1KD tx inconclusive.
For O=C(c1cc(-c2ccccc2Cl)on1)N1CCCC1 the results were TDP1 cell noCPT -13%, DT40 TDP1 CPT 5%, KB-3-1 cytotox inactive, HT1080-NT tox -12%, KB-V1 cytotox inactive and HT1080 IDH1KD tx -7%.
For Cc1ccc(OCC(=O)N(Cc2nc(-c3ccccc3)no2)C(C)C)cc1C the results were TDP1 cell noCPT inconclusive, DT40 TDP1 CPT inconclusive, KB-3-1 cytotox inactive and KB-V1 cytotox inactive.
COc1cc(OC)c(C(=O)/C=C/c2ccc(OCc3ccccc3)c(OC)c2)c(OC)c1 was read as TDP1 cell noCPT 23µM*, DT40 TDP1 CPT 23µM*, KB-3-1 cytotox inconclusive, HT1080-NT tox inconclusive, KB-V1 cytotox inconclusive and HT1080 IDH1KD tx inconclusive.
